Out of some 65,000 compounds screened, about 2,100 (3.2%) showed an effect of 50% or more. The median lay at about -52%. The full list was thinned out, with strong results kept by preference.
Test system: Plasmodium falciparum
Experiment: Screen against P. falciparum Asexual Blood Stage (ABS), at 5uM
Assay type: functional, Dd2
Conditions: tested at 5 uM

SMILES | INHIBITION [%]
COc1ccccc1CN1CCCCC1c1n[nH]cc1-c1cc(C)no1 (stereo unspecified) | 66.4
CCCn1cc(NC(=O)c2ccc(S(=O)(=O)CC)cc2)ccc1=O | -1.56
CC(C)OCCN1CCC(Nc2ncccn2)CC1 | -102
COc1c(CNC2CCCOc3ccccc32)c(C(C)C)nn1C (stereo unspecified) | 52.2
O=C(O)C1(Cc2cc(-c3ccc(F)cc3)no2)CCOCC1 | -19.8
CCO[C@H]1C[C@@H](O)C12CCN(C(=O)CC(F)(F)F)CC2 | -105
CCCn1cc(-c2cc(-c3cc(CC)n[nH]3)c(C#N)c(N)n2)c(C)n1 | -20.1
CC(Cn1ccnc1)NC(=O)C1(c2ccc(F)cc2)CCCC1 (stereo unspecified) | -16.4
COCC(=O)N1CCC(C(=O)c2cc(C)cnc2N)CC1 | -65.6
Cc1cccc(COC[C@@]23CCC[C@@H]2CN(S(=O)(=O)N(C)C)C3)n1 | -12.3
O=C(NCCN1CCCCC1)c1ccn(-c2ccccc2)n1 | -37.9
O=C(c1cocn1)N1C[C@@H]2CN(Cc3ccco3)CCO[C@@H]2C1 | -6.8
Cc1ccc(CNCC2CCN(CCO)CC2)cc1 | 13
Cc1ccoc1CNCc1nnc2n1CC(C(F)(F)F)CC2 (stereo unspecified) | -13.5
Cc1csc(CCCNC(C)CC(=O)Nc2cccc(C)c2C)n1 (stereo unspecified) | 50.9
CC1CCN(S(=O)(=O)c2cccnc2)c2ccccc2S1 (stereo unspecified) | 55
O=C(O)c1cccc2c(Br)cccc12 | -180
O[C@H]1CC[C@@H](Cc2cc(-c3ccccn3)on2)O[C@@H]1CNCC1CC1 | -70.3
CCc1c(C)sc2ncnc(N3CC[C@@H](N4CCOCC4)[C@H](O)C3)c12 | -2.01
CCN(CC)C1CCN(C(=O)c2cc3cc(C)cc(C)c3nc2C)CC1 | 56.8
Cn1cnc(S(=O)(=O)NCCCN2CCCC2)c1Cl | -29.7
CS(=O)(=O)NCC1CCCCN1Cc1cccc(C#N)c1 (stereo unspecified) | -92.3

SMILES | INHIBITION [%]
Cc1ccc(C(CNCc2ncc[nH]2)N2CCOCC2)s1 (stereo unspecified) | 34.5
CN(C)CC(=O)N1CCCCC1c1nc(N)ncc1-c1ccccc1 (stereo unspecified) | 50.9
O=C1NCC2(CCCN(Cc3ccc(F)cc3)C2)Oc2ccccc21 (stereo unspecified) | -41
O=C(N[C@@H]1CNCCC[C@H]1O)c1ccc(OCc2ccccc2)cc1 | 63.2
CN(Cc1cscn1)C(=O)C(c1ccccc1)N1CCSCC1 (stereo unspecified) | 13.8
NC(=O)CN1CCCC1c1cncc(Oc2ccc(Cl)cc2)n1 (stereo unspecified) | 9.38
COCCOCC(=O)N1C[C@@H]2CC[C@H](Oc3ccccc3)[C@@H]2C1 | -114
CN(C)CCN(CC1CCCO1)S(=O)(=O)NCc1ccccc1 (stereo unspecified) | 62
COC(=O)c1ccc(S(=O)(=O)NC2CNC(=O)C2)cc1 (stereo unspecified) | -28.8
CCS(=O)(=O)N[C@H]1CN(CC(C)(C)N2CCOCC2)C[C@@H]1C1CC1 | -11.1
Cc1nccc(N[C@H]2CN(CCS(C)(=O)=O)C[C@@H]2C2CC2)n1 | -88.4
CCC(=O)N1CCCN(Cn2nc(C)c(Br)c2C)CC1 | -101
c1cnc(N2CCC3(CCN(Cc4cccnc4)CC3)CC2)nc1 | -71.4
Fc1ccc(C(NCc2nnc(-c3ccco3)o2)C2CCC2)cc1 (stereo unspecified) | -32.2
CCc1cc(N[C@@H]2C[C@@H]3CC[C@H]2C3)n2nccc2n1 | -125
Cc1nc(CN2CCCC(NCc3ccc4ccccc4c3)C2)no1 (stereo unspecified) | -9.17
COCCn1cc2c(n1)C(CNCc1ccc(F)cc1)OCC2 (stereo unspecified) | -11.4
O=C1OCCN1Cc1ncnn1Cc1c(F)cccc1Cl | -76.9
CCn1ccnc1CN(C)c1cc(C2CCCNC2)nc(C)n1 (stereo unspecified) | -33.9
CCc1cnc2c(c1Nc1ccc(C)c(F)c1)c(=O)n(C)c(=O)n2C | 41.1
Cc1ccc(CN2CC[C@H]3OCC[C@@H](C(=O)N4CCCCO4)[C@@H]3C2)o1 | -9.16
c1ccc(-n2cc(CN3CCCC3Cn3cncn3)nn2)cc1 (stereo unspecified) | -14

SMILES | INHIBITION [%]
c1cc(CN2CCCC2)ccc1CNc1cncc2nnnn12 | -31.2
O=C1CC(c2ccncc2)c2c(sc3c2CCCC3)N1 (stereo unspecified) | 56.8
CNC(=O)c1cn2cc(-c3cccc(Cl)c3)n(CC=C(C)C)c(=O)c2n1 | 56.6
CN1CCO[C@@H]2CN(S(=O)(=O)c3ccc(F)cc3)CC[C@@H]2C1 | 62.7
Cc1nc(C(=O)NCCS(=O)(=O)N2CCCC2)cs1 | -31.8
CC(C)(C)n1cc(CNc2ccc(CNS(C)(=O)=O)cc2)cn1 | -25.8
Cc1cc(C)cc(C(=O)Nc2cccc(CN3CCCC3C(N)=O)c2)c1 (stereo unspecified) | -76.3
CCC(CO)N(Cc1ccc(C(=O)O)cc1)Cc1ccsc1 (stereo unspecified) | -74.7
Cc1ocnc1C(=O)N1CCCC1c1ccc(C(=O)N2CCSCC2)s1 (stereo unspecified) | -154
CC(C)(C)CN1CCCC12CCN(S(=O)(=O)c1ccccc1)C2 (stereo unspecified) | 32.5
O=C(NCCN1CCOCC1)c1ccnn1-c1ccc2ccccn12 | -33.3
Cc1ccc(C(CNCc2cccc3c2OCO3)N2CCOCC2)o1 (stereo unspecified) | 65.7
CCn1nc(C)c(C(=O)N2CCC(Nc3ccc(C)nn3)CC2)c1C | -18.1
CN(C)c1ncccc1CNS(=O)(=O)c1ccc(C(N)=O)cc1 | -34.2
c1cnnc(N2CCCC2CNCc2csc(-c3ccco3)n2)c1 (stereo unspecified) | 41.4
CCN(C(=O)C1=NN(c2ccccc2)C(=O)CN1)c1ccccc1 | -66.6
COc1cc(C(=O)N2CCCC(n3ccnc3)C2)cc2c1OCCO2 (stereo unspecified) | -16.1
Cc1ccc(CN2CCC3(CCC3NS(=O)(=O)c3ccccc3)CC2)o1 (stereo unspecified) | 62.4
COc1c(CNC2CCSc3ccc(F)cc32)c(C)nn1C (stereo unspecified) | -115
O=C1OCCN1CC(=O)N1C[C@@H]2CC[C@H]1CN(Cc1cscn1)C2 | -150
Brc1csc(-c2noc(C3COCCO3)n2)c1 (stereo unspecified) | -301
CC(C)NC(=O)C1CCN(C(C)C(=O)N2CCc3sccc3C2)CC1 (stereo unspecified) | -14.7

SMILES | INHIBITION [%]
COc1cccc(C(=O)N2C[C@@H](c3ccccc3)[C@@H]3NCCCC[C@@H]32)c1 | 16.7
Nc1nc(NCCO)cc(N2CCc3c([nH]c4ccccc34)C2)n1 | 61.3
Cc1cc(C)c(C(=O)NC(CN2CCCC2)c2ccccc2)c(=O)[nH]1 (stereo unspecified) | -88.9
Cc1cccc(CC(=O)N2CCOCC2c2c(C)n[nH]c2C)c1 (stereo unspecified) | -75.3
CN(C)c1ncc(I)c(C2CCCCN2S(C)(=O)=O)n1 (stereo unspecified) | -17.7
Cc1cc(NC(=O)NCc2ccncc2)ccc1OC(C)C | -62
CC(C)(C)OC(=O)NC1CCCN(Cc2cccc(O)c2)C1 (stereo unspecified) | 51.7
c1ccc(CN2Cc3nccn3CC(Cn3cccn3)C2)nc1 (stereo unspecified) | -16.2
CNC(=O)[C@@H](c1ccccc1OC)N1CCC[C@H]1C(=O)NCCN(C)C | -199
CN1CCCC1CNC(=O)CCCOc1ccc(F)cc1 (stereo unspecified) | 48.7
O=C(CO)N1CCC(c2cncc(-c3cccc(Cl)c3)n2)CC1 | -122
Cc1cc(C2CCCN2C(=O)CN2C(=O)OC(C)(C)C2=O)on1 (stereo unspecified) | -28.9
CC(C)c1n[nH]c(C(=O)Nc2ccncc2)c1Br | -163
Cc1cc(CCC(=O)NCc2ncc[nH]2)ccc1Br | -116
CCCN1CCCn2c(nc(CNC(=O)c3nccn3C)cc2=O)C1 | -91.8
Cc1cc(-c2nn3c(C(C)C)nnc3s2)on1 | -33
Cc1noc(CS(=O)(=O)C(C)C(=O)N(C)c2ccccc2)n1 (stereo unspecified) | -10
Cc1nn(CC(C)C)c(N(C)C)c1CNCc1ccc2c(c1)OCO2 | 54.6
Cc1cc(N2CCC(c3ncc[nH]3)CC2)cc(C)n1 | -26.7
CCn1nccc1CNC(=O)Cn1cc2c(n1)c(C)nn2C(C)C | -127
COc1ccc(C(=O)NCC2CCCN(C3CCOCC3)C2)c(O)c1 (stereo unspecified) | -31.9
CCCc1nc(N2CCCN(c3ncccn3)CC2)c2cnn(C)c2n1 | -2.15

SMILES | INHIBITION [%]
COc1ccc(-n2cc(CCO)cn2)cc1C | -136
COCCN1C[C@@H]2CN(c3ncc(F)cn3)C[C@@H]2C1=O | -65.7
Cc1noc(-c2ccnc(Oc3ccc(CN4CCCC4)cc3F)c2)n1 | -38.8
CCc1nccn1CC(=O)Nc1cccc(N2CCCC2)c1 | -50.9
O=C1CC(NCc2ncc[nH]2)CN1CCc1cccc(Cl)c1 (stereo unspecified) | -17.4
CN(C)CCOCC1CN(CCN(C)C)Cc2ccnn2C1 (stereo unspecified) | -8.37
Cc1nnsc1CN1C[C@H]2CC[C@@H](C1)N(Cc1ccccc1)C2 | -69.4
OCc1cn([C@@H]2c3ccccc3C3(CCNCC3)[C@H]2O)nn1 | -114
Cn1nc(CN2CCCN(C3CCCC3)CC2)c2c(Cl)cccc21 | 68.9
Cc1cc(N2CCN(C(=O)c3cc(Cl)c[nH]3)CC2)nc(C(C)C)n1 | 13
Cc1ccc(CN2CCC3(CC2)CN(c2ccccc2)C(=O)CO3)o1 | -69
COc1cccc(Cn2ncnc2CCC(C)N2CCN(C)CC2)c1 (stereo unspecified) | -99.9
Cc1ccc(-c2noc(CN3CCOC(CN(C)C)C3)n2)cc1F (stereo unspecified) | 53.2
COc1ccc(NC(C)c2nnnn2-c2ccccc2)cc1F (stereo unspecified) | -2.6
COc1cc(Cl)cc(CN2CCCC(N3CCCC3)C2)c1OC (stereo unspecified) | 64.1
Cc1ccc(CN2C[C@@H](C(=O)Nc3cccnc3)C[C@H]3OCC[C@H]32)o1 | -35.4
Cc1cc2n(n1)CC(CNCc1cnn(-c3ccccc3)c1)CN2 (stereo unspecified) | -71.4
Cc1ncsc1CN1CC[C@H](O)[C@@H](n2cnc3c(N)ncnc32)CC1 | -98.6
